In PubChem BioAssay AID1159580 (chemical genetic matrix, 2015):
Out of some 5,500 compounds screened, about 2,000 (36%) were called active. Inconclusive results (about 18%) are left out. Cut-off read from the data, not from the text of the source: active = normalized growth mostly below about 0.91 (no sharp cut-off); inconclusive = no clear call, values can overlap the other calls; inactive = mostly above about 0.92. The list shows a part of the results.

Experiment: chemical genetic growth profiling, strain panel (AID 1159580);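 note: tested at 20 µM; growth read once vehicle control cultures reached saturation at 30 °C; 1 = growth at the plate median or of vehicle wells; lower values mean less growth of the strain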
Conditions: growth OD

Measured: normalized growth

COc1ccc2c(c1)CCC1C2CC[C@@]2(C)C1CC[C@@H]2O (some centres not stated)
active: S. cerevisiae deletion strains, locus YJR075W, strain HOC1, hits give low values 0.705 | S. cerevisiae deletion strains, locus YKL009W, strain mrt4, hits give low values 0.685 | S. cerevisiae deletion strains, locus YKL085W, strain MDH1 (second series), hits give low values 0.853 | S. cerevisiae deletion strains, locus YKL085W, strain MDH1, hits give low values 0.853 | S. cerevisiae deletion strains, locus YKL160W, strain elf1, hits give low values 0.829 | S. cerevisiae deletion strains, locus YKL190W, strain CNB1, hits give low values 0.843 | S. cerevisiae deletion strains, locus YKR001C, strain vps1, hits give low values 0.359 | S. cerevisiae deletion strains, locus YLL001W, strain dnm1, hits give low values 0.838 | S. cerevisiae deletion strains, locus YLL026W, hits give low values 0.902 | S. cerevisiae deletion strains, locus YLR027C, strain aat2, hits give low values 0.816 | S. cerevisiae deletion strains, locus YLR039C, strain RIC1, hits give low values 0.351 | S. cerevisiae deletion strains, locus YLR058C, strain SHM2, hits give low values 0.879 | S. cerevisiae deletion strains, locus YLR113W, strain HOG1, hits give low values 0.816 | S. cerevisiae deletion strains, locus YLR221C, strain rsa3, hits give low values 0.808 | S. cerevisiae deletion strains, locus YLR258W, strain gsy2, hits give low values 0.892 | S. cerevisiae deletion strains, locus YLR262C, strain YPT6 (second series), hits give low values 0.505 | S. cerevisiae deletion strains, locus YLR262C, strain YPT6, hits give low values 0.293 | S. cerevisiae deletion strains, locus YLR268W, strain sec22, hits give low values 0.818 | S. cerevisiae deletion strains, locus YLR320W, strain mms22, hits give low values 0.722 | S. cerevisiae deletion strains, locus YLR330W, strain CHS5, hits give low values 0.748 | S. cerevisiae deletion strains, locus YLR342W, strain FKS1 (second series), hits give low values 0.398 | S. cerevisiae deletion strains, locus YLR342W, strain FKS1, hits give low values 0.781 | S. cerevisiae deletion strains, locus YLR357W, strain rsc2, hits give low values 0.852 | S. cerevisiae deletion strains, locus YLR418C, strain cdc73, hits give low values 0.381 | S. cerevisiae deletion strains, locus YML032C, strain rad52, hits give low values 0.696 | S. cerevisiae deletion strains, locus YML120C, strain ndi1, hits give low values 0.896 | S. cerevisiae deletion strains, locus YMR058W, strain fet3, hits give low values 0.872 | S. cerevisiae deletion strains, locus YMR078C, strain ctf18, hits give low values 0.867 | S. cerevisiae deletion strains, locus YMR205C, strain PFK2, hits give low values 0.697 | S. cerevisiae deletion strains, locus YMR223W, strain ubp8, hits give low values 0.728 | S. cerevisiae deletion strains, locus YMR263W, strain SAP30, hits give low values 0.785 | S. cerevisiae deletion strains, locus YMR307W, strain GAS1, hits give low values 0.237 | S. cerevisiae deletion strains, locus YNL067W, strain RPL9B, hits give low values 0.791 | S. cerevisiae deletion strains, locus YNL071W, strain lat1, hits give low values 0.468 | S. cerevisiae deletion strains, locus YNL128W, strain TEP1, hits give low values 0.78 | S. cerevisiae deletion strains, locus YNL153C, strain GIM3, hits give low values 0.838 | S. cerevisiae deletion strains, locus YNL233W, strain BNI4, hits give low values 0.584 | S. cerevisiae deletion strains, locus YNL250W, strain rad50, hits give low values 0.85 | S. cerevisiae deletion strains, locus YNL271C, strain bni1, hits give low values 0.8 | S. cerevisiae deletion strains, locus YNL298W, strain CLA4, hits give low values 0.548 | S. cerevisiae deletion strains, locus YNL307C, strain MCK1, hits give low values 0.266 | S. cerevisiae deletion strains, locus YNL322C, strain KRE1, hits give low values 0.87 | S. cerevisiae deletion strains, locus YNR052C, strain pop2, hits give low values 0.738 | S. cerevisiae deletion strains, locus YOL006C, strain TOP1, hits give low values 0.477 | S. cerevisiae deletion strains, locus YOL147C, strain pex11, hits give low values 0.695 | S. cerevisiae deletion strains, locus YOR070C, strain gyp1, hits give low values 0.873 | S. cerevisiae deletion strains, locus YOR083W, strain WHI5, hits give low values 0.825 | S. cerevisiae deletion strains, locus YOR106W, strain vam3, hits give low values 0.738 | S. cerevisiae deletion strains, locus YOR136W, strain idh2, hits give low values 0.853 | S. cerevisiae deletion strains, locus YOR144C, strain elg1, hits give low values 0.898 | S. cerevisiae deletion strains, locus YOR184W, strain ser1, hits give low values 0.458 | S. cerevisiae deletion strains, locus YOR265W, strain rbl2, hits give low values 0.912 | S. cerevisiae deletion strains, locus YOR290C, strain snf2, hits give low values 0.761 | S. cerevisiae deletion strains, locus YOR316C, strain cot1, hits give low values 0.85 | S. cerevisiae deletion strains, locus YPL051W, strain arl3, hits give low values 0.83 | S. cerevisiae deletion strains, locus YPL055C, strain LGE1, hits give low values 0.53 | S. cerevisiae deletion strains, locus YPL078C, strain atp4, hits give low values 0.791 | S. cerevisiae deletion strains, locus YPL106C, strain sse1, hits give low values 0.837 | S. cerevisiae deletion strains, locus YPL240C, strain hsp82, hits give low values 0.892 | S. cerevisiae deletion strains, locus YPL241C, strain CIN2, hits give low values 0.893 | S. cerevisiae deletion strains, locus YPR119W, strain clb2, hits give low values 0.917 | S. cerevisiae deletion strains, locus YPR163C, strain tif3, hits give low values 0.657 | S. cerevisiae deletion strains, locus YPR167C, strain met16, hits give low values 0.85 | S. cerevisiae deletion strains, strain wtn01, hits give low values 0.731 | S. cerevisiae strains, strain wild type, hits give low values 0.785
inactive: S. cerevisiae deletion strains, locus YKL068W, hits give low values 0.944 | S. cerevisiae deletion strains, locus YKR026C, strain gcn3, hits give low values 0.969 | S. cerevisiae deletion strains, locus YKR091W, strain srl3, hits give low values 0.968 | S. cerevisiae deletion strains, locus YLL041C, strain sdh2, hits give low values 0.973 | S. cerevisiae deletion strains, locus YLR102C, strain apc9, hits give low values 0.951 | S. cerevisiae deletion strains, locus YLR370C, strain arc18, hits give low values 0.959 | S. cerevisiae deletion strains, locus YLR371W, strain rom2, hits give low values 0.925 | S. cerevisiae deletion strains, locus YLR384C, strain iki3, hits give low values 1.02 | S. cerevisiae deletion strains, locus YML016C, strain PPZ1, hits give low values 0.977 | S. cerevisiae deletion strains, locus YML124C, strain tub3, hits give low values 0.934 | S. cerevisiae deletion strains, locus YMR125W, strain sto1, hits give low values 0.938 | S. cerevisiae deletion strains, locus YMR129W, hits give low values 0.961 | S. cerevisiae deletion strains, locus YMR231W, strain pep5, hits give low values 0.963 | S. cerevisiae deletion strains, locus YNL183C, strain NPR1, hits give low values 0.838 | S. cerevisiae deletion strains, locus YNL209W, strain ssb2, hits give low values 0.934 | S. cerevisiae deletion strains, locus YNL248C, strain rpa49, hits give low values 0.915 | S. cerevisiae deletion strains, locus YNL322C, strain KRE1 (second series), hits give low values 0.907 | S. cerevisiae deletion strains, locus YNR049C, strain mso1, hits give low values 0.984 | S. cerevisiae deletion strains, locus YOL012C, strain htz1 1.54 | S. cerevisiae deletion strains, locus YOR001W, strain rrp6, hits give low values 0.893 | S. cerevisiae deletion strains, locus YOR061W, strain CKA2, hits give low values 0.965 | S. cerevisiae deletion strains, locus YOR069W, strain VPS5, hits give low values 0.968 | S. cerevisiae deletion strains, locus YOR080W, strain dia2, hits give low values 0.98 | S. cerevisiae deletion strains, locus YOR231W, strain MKK1, hits give low values 0.883 | S. cerevisiae deletion strains, locus YOR270C, strain vph1, hits give low values 1.01 | S. cerevisiae deletion strains, locus YPL256C, strain CLN2, hits give low values 0.878 | S. cerevisiae deletion strains, locus YPR141C, strain kar3, hits give low values 0.967
